Rows were chosen to be rich in hits. Some 19% of all compounds tested hit in one or more screens of this group.
DT40 TDP1 no CPT: qHTS for Inhibitors of human tyrosyl-DNA phosphodiesterase 1 (TDP1): qHTS in cells in absence of CPT; AID 686978, 2013; Potency, µM (top dose mostly 46.2 µM), without a hit: at the top dose activity change, negative = growth inhibition, usual class: inhibitors; DT40 Tdp1-/- hTDP1 cells, no CPT, ATP luminescence, 48 h; actives 15% (n = 420,000); also: potency is read from the fitted curve at half-maximal effect; % is scaled to controls: 0 for no effect and ±100 for the full control effect; nearly all actives have a fitted effect of over 55% in size
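Stably hTDP1-transfected Tdp1-null chicken DT40 cells were treated with library compounds minus camptothecin and grown for at least 48 hr at 37 °C, after which cellular ATP was quantified by luminescence.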
DT40 TDP1 CPT: growth inhibition of DT40 Tdp1-/-;hTDP1 cells with camptothecin (screen for TDP1 inhibitors); chicken DT40 Tdp1-/-;hTDP1 cells + 20 nM CPT, ATP luminescence, 48 h; actives 12% (n = 420,000); Potency, µM (doses to about 46.2 µM), inactives show at the top dose activity change, negative = growth inhibition, most hits filed as inhibitors; also: potency is read from the fitted curve at half-maximal effect; % is scaled to controls: 0 for no effect and ±100 for the full control effect; nearly all actives have a fitted effect of over 55% in size
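Chicken DT40 Tdp1-/- cells stably complemented with human TDP1 were seeded at 400 cells/well in medium containing 20 nM camptothecin, exposed to pin-transferred compounds, and grown at 37 °C for at least 48 hr. Viability was read as ATP luminescence.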
IL-1B inflam inh: blocks inflammasome-driven IL-1 beta release; THP-1 LPS/ATP IL-1B secretion, AlphaLISA, 16 h; hits give low values; activity change, % at 57.5 µM; actives 4.7% (n = 360,000); in the data active = activity change below about -50%; inconclusive = mostly about -30% to -49%; also: % is scaled to controls: 0 for no effect and ±100 for the full control effect
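THP-1 cells pretreated 1 hr with compounds (up to 57.5 uM final), then stimulated with LPS (250 ng/mL final) plus ATP (1.25 mM final); secreted IL-1B measured by AlphaLISA after 16 hr, decreased signal indicating inhibition.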
TGFb inhibitor: TGF-b pathway inhibition; HepG2 CAGA-GFP TGF-b/SMAD3 reporter, GFP fluorescence, 18 h; TGF-beta stimulated, 500 pg/mL final; Potency, µM (titrated, usually from 46.1 µM), for inactives: top-dose activity, negative = inhibition, usual class: inhibitors; actives 1.2% (n = 410,000); AID 588855; also: potency is read from the fitted curve at half-maximal effect; % is scaled to controls: 0 for no effect and ±100 for the full control effect; nearly all actives have a fitted effect of over 65% in size
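GFP signal (ex488/em500-530) from TGF-beta-stimulated HEPG2 CAGA-GFP cells, 500 pg/mL final, 18 h at 37 degrees C in DMEM plus 1% FBS, normalized to unstimulated and DMSO-stimulated controls.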
HepG2 viability: kills HepG2 cells in TGF-b inhibitor counter-screen. Potency, µM (doses to about 46.1 µM), without a hit: at the top dose activity change, negative = cytotoxicity, usual class: cytotoxic. HepG2 CAGA-GFP viability, ATP luminescence, 18 h. actives 0.76% (n = 410,000); also: potency is read from the fitted curve at half-maximal effect
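CellTiter-Glo luminescence gave cytotoxicity after 18 hours at 37 degrees C. The cells were HepG2 CAGA-GFP in 1% FBS DMEM, stimulated with 500 pg/mL TGF-beta after compound addition. %Activity was normalised to no-cell wells (complete cell-killing) and DMSO (no toxicity), and curves were fitted and classified.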
ASM inhibitor: blocks human secretory acid sphingomyelinase; P17405; Potency, µM (series often up to 57.5 µM), for the others: at the highest dose activity change, negative = inhibition, most hits filed as inhibitors; actives 0.006% (n = 340,000); placental ASM, HMU-PC fluorogenic substrate, 60 min; also: potency is read from the fitted curve at half-maximal effect
Target sequence (P17405 47-631 limits assumed): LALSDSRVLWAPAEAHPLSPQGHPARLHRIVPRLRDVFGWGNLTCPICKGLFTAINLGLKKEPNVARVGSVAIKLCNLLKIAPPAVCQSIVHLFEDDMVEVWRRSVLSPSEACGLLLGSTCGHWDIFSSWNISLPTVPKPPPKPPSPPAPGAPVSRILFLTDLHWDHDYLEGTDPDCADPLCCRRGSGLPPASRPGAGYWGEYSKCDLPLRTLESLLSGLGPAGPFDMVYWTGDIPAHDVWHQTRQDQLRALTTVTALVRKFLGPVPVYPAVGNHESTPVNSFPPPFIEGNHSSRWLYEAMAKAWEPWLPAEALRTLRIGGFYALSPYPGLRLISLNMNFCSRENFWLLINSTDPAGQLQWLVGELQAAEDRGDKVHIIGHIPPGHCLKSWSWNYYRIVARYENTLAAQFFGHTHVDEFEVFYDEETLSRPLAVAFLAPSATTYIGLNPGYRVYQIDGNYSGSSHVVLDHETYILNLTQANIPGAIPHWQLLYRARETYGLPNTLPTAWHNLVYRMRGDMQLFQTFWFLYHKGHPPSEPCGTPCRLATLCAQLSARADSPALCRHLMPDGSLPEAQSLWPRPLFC
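HMU-PC0 cleavage (9 uM final) by human placental ASM, 60 min at 37 °C following 10 min compound exposure at RT; stopped at pH 10, fluorescence Ex 386/Em 447 nm.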
Active calls of the source: *. Unless noted, calls follow the shape of the dose curve; as a rule, active = well fitted curve in the direction sought with a large enough effect; inconclusive = small, poorly fitted or top-dose-only effect, or another doubt; inactive = no such curve, though single readings can be large; an effect the other way counts as inactive or inconclusive.

COc1cccc(-n2ccnc2SCC(=O)Nc2ccccc2F)c1 was read as DT40 TDP1 no CPT -29%, DT40 TDP1 CPT 0%, IL-1B inflam inh -70*, TGFb inhibitor -3%, HepG2 viability -5% and ASM inhibitor 0%.
O=C(Cc1ccccc1)NC(Nc1ccccc1)C(Cl)(Cl)Cl (configuration not stated) was read as DT40 TDP1 no CPT -20%, DT40 TDP1 CPT inconclusive, IL-1B inflam inh -9, TGFb inhibitor 26%, HepG2 viability 14% and ASM inhibitor -1%.
`O=C(COc1ccccc1[N+](=O)[O-])NCCCN1CCCC1=O` gave DT40 TDP1 no CPT 8%, DT40 TDP1 CPT 1%, IL-1B inflam inh 26, TGFb inhibitor 5%, HepG2 viability -5% and ASM inhibitor 0%.
CCOC(=O)c1cnc2ccc(Br)cc2c1NCCN1CCOCC1 was read as DT40 TDP1 no CPT 21µM*, DT40 TDP1 CPT 21µM*, TGFb inhibitor -2% and HepG2 viability -7%.
`COc1ccc2cc(S(=O)(=O)N3CCCC(C)C3)ccc2c1` (configuration not stated) gave DT40 TDP1 no CPT 23µM*, DT40 TDP1 CPT inconclusive, IL-1B inflam inh inconclusive, TGFb inhibitor -24%, HepG2 viability -11% and ASM inhibitor -1%.
`COc1cccc2nccc(/C=C/c3ccc(N(C)C)cc3)c12` gave DT40 TDP1 no CPT 13µM*, DT40 TDP1 CPT 32µM*, TGFb inhibitor 18% and HepG2 viability -23%.
`COc1ccc(-c2noc(CCC(=O)NC3CCCCCC3)n2)cc1OC` gave DT40 TDP1 no CPT inconclusive, DT40 TDP1 CPT inconclusive, IL-1B inflam inh -19, TGFb inhibitor -14% and HepG2 viability 3%.
`Cc1cc(CNC(=O)c2ccc(C)c([N+](=O)[O-])c2)c2ccccc2n1` gave DT40 TDP1 no CPT 9.2µM*, DT40 TDP1 CPT 13µM*, IL-1B inflam inh 56, TGFb inhibitor 0%, HepG2 viability -4% and ASM inhibitor -4%.
For Cc1ccc(Nc2c(-c3ccccc3O)nc3cc(C)ccn23)cc1 the results were DT40 TDP1 no CPT inconclusive, DT40 TDP1 CPT inconclusive, TGFb inhibitor inconclusive and HepG2 viability -37%.
For Cc1ccc(Nc2c(-c3ccsc3)nc3cccc(C)n23)cc1 the results were DT40 TDP1 no CPT inconclusive, DT40 TDP1 CPT 16µM*, TGFb inhibitor -30% and HepG2 viability -109%.
Screening CC1CCCCC1NC(=O)CCNC(=O)N1CC(=O)Nc2ccccc21 (configuration not stated) returned DT40 TDP1 no CPT 20%, DT40 TDP1 CPT 3%, IL-1B inflam inh 16, TGFb inhibitor 13%, HepG2 viability 16% and ASM inhibitor 3%.
For COc1ccc(C(=O)NNC(=O)c2ccccc2[N+](=O)[O-])cc1 the results were DT40 TDP1 no CPT 4%, DT40 TDP1 CPT -15%, IL-1B inflam inh 1, TGFb inhibitor -7%, HepG2 viability 21% and ASM inhibitor 3%.
`COc1ccc(Cl)cc1NC(=O)CN1c2ccccc2S(=O)(=O)c2ccccc21` gave DT40 TDP1 no CPT -27%, DT40 TDP1 CPT inconclusive, TGFb inhibitor inconclusive and HepG2 viability 2%.

Source: PubChem (National Center for Advancing Translational Sciences (NCATS))
